p53null 39C kill = qHTS Screen for Compounds that Selectively Target Cancer Cells with p53 Mutations: Cytotoxicity of p53 Null Cells at the Nonpermissive Temperature; H1299 p53-null (neo) cells, 39C, ATPlite viability, 24 h; AID 904, 2007; Potency, µM (top dose mostly 46.1 µM), inactives show at the highest dose activity, negative = cell killing, usual class: cytotoxic; 0.97% of 55,000 active;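 note: potency is the fitted concentration of half-maximal effect; 0% = DMSO only and -100% = full killing by 100 µM tamoxifen; nearly all actives have a fitted effect of over 50% in size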
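Following overnight plating at 37C (600 cells/well), H1299-neo or H1299-p53A138V cells are dosed up to 46 uM. Incubation lasts 24 hr at 39C before ATP detection.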
p53null 32C kill = qHTS Screen for Compounds that Selectively Target Cancer Cells with p53 Mutations: Cytotoxicity of p53 Null Cells at the Permissive Temperature; H1299-neo p53 null cells, ATP luminescence, 24 h, 32C; Potency, µM (highest dose often 46.1 µM), without a hit: at the highest dose activity change, negative = cytotoxicity, usual class: cytotoxic; 0.62% of 55,000 active; AID 903, 2007;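 note: potency is the fitted concentration of half-maximal effect; 0% = DMSO only and -100% = full killing by 100 µM tamoxifen; nearly all actives have a fitted effect of over 55% in size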
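Overnight 37C seeding (600 cells/well) of H1299-neo preceded a 24 hr, 32C exposure to compounds up to 46 uM. ATP levels, read by luminescence after 20 min at RT, indicated surviving cells.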
PMP22 txn prim = Cell-based coincidence reporter assay to measure PMP22 gene transcription in S16 Pmp22-F2sN cells - Primary screen | S16 Pmp22-F2sN Schwann cells, FLuc/NLuc coincidence luminescence, 24 h | AID 1508649, 2021 | Potency, µM (highest dose often 57.5 µM), inactives show at the top dose activity change, negative = inhibition, usual class: inhibitors | 2% of 43,000 active; active = clear falling dose curves in both reporters; inconclusive = both reporters move, but less clearly or upward; inactive = either reporter flat; the % is the NLuc reporter signal; note: potency is the fitted concentration of half-maximal effect; % is set by controls: 0 for no effect and ±100 for the full control effect
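S16(c9) Schwann cells with FLuc/NLuc coincidence reporter in the Pmp22 3' UTR; compounds pin-transferred, 24 h at 37C. Dual-luciferase read: FLuc first, then NLuc after Stop&Glo, each 10 min at room temperature.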
OvCa metastasis = Primary qHTS assay for Inhibitors of ovarian cancer metastasis using an organotypic tumor microenvironment (TME) model. 0.1% of 46,000 active. Potency, µM (highest dose often 45.8 µM), without a hit: at the top dose activity change, negative = inhibition, usual class: inhibitors. SKOV3ip1-GFP adhesion/invasion on 3D omental model, fluorescence;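 note: potency is the fitted concentration of half-maximal effect; plate controls were DMSO wells for no effect and tomatine positive control wells for full effect; nearly all actives have a fitted effect of over 65% in size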
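Primary human omental fibroblast/mesothelial 3D culture pre-formed 48 h. SKOV3ip1-GFP cells added with compounds (0.36-46 umol/L), incubated 2 h RT/16 h 37 C, fixed; GFP cells quantified at 488/509 nm.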
mTORC1 inh = Acumen qHTS Assay for Inhibitors of the mTORC1 Signaling Pathway in MEF (Tsc2-/-, p53-/-) Cells: Sytravon | Tsc2-/- p53-/- MEF, phospho-rpS6 immunofluorescence/PI, 24 h | Potency, µM (titrated, usually from 38.3 µM), inactives show at the top dose activity change, negative = inhibition, actives largely listed as inhibitors | 0.78% of 44,000 active | AID 493208, 2011;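 note: potency is the fitted concentration of half-maximal effect; plate controls were DMSO for no effect and rapamycin for full effect; nearly all actives have a fitted effect of over 50% in size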
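Tsc2-/-, p53-/- MEFs (empty-vector stable line) in DMEM + 10% FBS were treated with compounds 24 h at 37 degree Celsius, fixed, and immunostained for phospho-rpS6 (Alexa-488) with propidium iodide counterstain. Laser-scanning cytometry gave % positive cells, normalized against 7.5 nM rapamycin and DMSO.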
S16 F2sN tox = Cell viability qHTS assay in S16 Pmp22-F2sN cells | 0.48% of 43,000 active | S16 Pmp22-F2sN Schwann cells (luciferase reporters placed in the Pmp22 gene) viability, CellTiter-Glo, 24 h | Potency, µM (doses to about 57.5 µM), for the others: at the top dose activity change, negative = cytotoxicity, most hits filed as cytotoxic; note: potency is the fitted concentration of half-maximal effect; % is set by controls: 0 for no effect and ±100 for the full control effect; nearly all actives have a fitted effect of over 65% in size
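Rat S16 Schwann reporter line, 24 h treatment with library compounds delivered at 23 nL per well. Cell viability by CellTiter-Glo luminescence.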
NLuc sat counter = Biochemical NLuc saturation counterscreen for small molecule modulators of PMP22 gene expression - Nano-Glo assay | shares compounds with PMP22 txn prim | Secreted NLuc enzyme (filtered S16 cell medium), Nano-Glo luminescence | Potency, µM (top dose mostly 57.5 µM), inactives show at the top dose activity change, negative = inhibition, actives largely listed as inhibitors | 4% of 690 active; note: potency is the fitted concentration of half-maximal effect; % is set by controls: 0 for no effect and ±100 for the full control effect
NLuc Km counter = Biochemical coelenterazine-based NLuc counterscreen for small molecule modulators of PMP22 gene expression - Km assay. 5% of 690 active. shares compounds with PMP22 txn prim. Potency, µM (titrated, usually from 57.5 µM), inactives show top-dose activity change, negative = inhibition, usual class: inhibitors. AID 1508639, 2021. secreted NLuc enzyme, coelenterazine luminescence, Km conditions; note: potency is the fitted concentration of half-maximal effect; % is set by controls: 0 for no effect and ±100 for the full control effect
FLuc counter = Biochemical FLuc counterscreen for small molecule modulators of PMP22 gene expression; Potency, µM (doses to about 57.5 µM), without a hit: at the highest dose activity, negative = inhibition, most hits filed as inhibitors; 690 tested, under 10 active; purified P. pyralis FLuc, luminescence, 10 min; shares compounds with PMP22 txn prim; note: % of control where 0% means no effect
Target sequence (P08659 whole entry, looked up): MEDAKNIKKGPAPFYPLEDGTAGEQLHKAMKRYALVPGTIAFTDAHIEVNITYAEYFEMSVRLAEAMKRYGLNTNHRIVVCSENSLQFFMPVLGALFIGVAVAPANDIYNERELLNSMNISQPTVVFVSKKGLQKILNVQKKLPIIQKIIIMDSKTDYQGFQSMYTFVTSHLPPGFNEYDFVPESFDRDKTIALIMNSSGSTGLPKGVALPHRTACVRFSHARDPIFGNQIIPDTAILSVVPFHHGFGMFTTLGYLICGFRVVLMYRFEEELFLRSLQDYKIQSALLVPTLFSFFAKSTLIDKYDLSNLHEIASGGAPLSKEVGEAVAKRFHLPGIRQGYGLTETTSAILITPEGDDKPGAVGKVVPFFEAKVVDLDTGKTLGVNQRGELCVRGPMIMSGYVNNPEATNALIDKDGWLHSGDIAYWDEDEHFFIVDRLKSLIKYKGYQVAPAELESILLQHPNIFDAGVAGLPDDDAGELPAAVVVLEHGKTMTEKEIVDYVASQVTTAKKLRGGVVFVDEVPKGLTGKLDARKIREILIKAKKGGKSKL
S16 F2sN tox cnf = Cell viability qHTS assay in S16 Pmp22-F2sN cells - Confirmatory screen; shares compounds with PMP22 txn prim; S16 Schwann cells viability, CellTiter-Glo ATP luminescence, 24 h; Potency, µM (titrated, usually from 57.5 µM), without a hit: at the highest dose activity change, negative = viability loss, hits mostly cytotoxic; 7% of 690 active; AID 1508641, 2021; note: potency is the fitted concentration of half-maximal effect; % is set by controls: 0 for no effect and ±100 for the full control effect
PMP22 txn cnf = Cell-based coincidence reporter assay to measure PMP22 gene transcription in S16 Pmp22-F2sN cells - Confirmatory screen. shares compounds with PMP22 txn prim. S16 Schwann cells Pmp22-F2sN, dual luciferase, 24 h. Potency, µM (doses to about 57.5 µM), inactives show top-dose activity change, negative = inhibition, most hits filed as inhibitors. 22% of 690 active; active = clear falling dose curves in both reporters; inconclusive = both reporters move, but less clearly or upward; inactive = either reporter flat; the % is the FLuc reporter signal; note: potency is the fitted concentration of half-maximal effect
PMP22 prot conf = Cell-based HiBiT reporter assay to measure PMP22 protein expression in S16 Pmp22-HiBiT cells - Confirmatory screen; shares compounds with PMP22 txn prim; S16 Schwann cells Pmp22-HiBiT, luminescence, 48 h; Potency, µM (titrated, usually from 27.9 µM), inactives show at the top dose activity change, negative = inhibition, hits mostly inhibitors; 95 tested, under 10 active; AID 1508647, 2021
Target sequence (P25094 whole entry, looked up): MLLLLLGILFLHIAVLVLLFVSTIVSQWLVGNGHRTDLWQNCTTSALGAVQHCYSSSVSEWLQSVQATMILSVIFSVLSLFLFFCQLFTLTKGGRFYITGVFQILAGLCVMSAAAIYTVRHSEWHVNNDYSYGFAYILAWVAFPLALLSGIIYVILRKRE
* marks the source's active call; other numbers are inactive results; i = inactive; ? = inconclusive; . = not tested or not shown. A selection: hits, their analogues and other compounds. The true share with any hit is near 3.1%. Unless noted, calls come from the whole dose curve; as a rule, active = well fitted curve in the direction sought with a large enough effect; inconclusive = small, poorly fitted or top-dose-only effect, or another doubt; inactive = no such curve, though single readings can be large; an effect the other way counts as inactive or inconclusive.

SMILES	p53null 39C kill	p53null 32C kill	PMP22 txn prim	OvCa metastasis	mTORC1 inh	S16 F2sN tox	NLuc sat counter	NLuc Km counter	FLuc counter	S16 F2sN tox cnf	PMP22 txn cnf	others
O=C(CSc1nc2ccsc2c(=O)n1-c1ccc(Br)cc1)NCc1ccc(Cl)cc1	0.6%	-3.0%	12.4µM*	-1.2%	?	2.2%	-4.9%	-2.0%	4.9%	2.9%	?
COc1nccc(-c2c(-c3ccc(F)cc3)ncn2C2CCNCC2)n1	.	.	.	18.6%	.	.	.	.	.	.	.
CCc1cnn2c(NCc3ccc[n+]([O-])c3)cc(N3CCCC[C@@H]3CCO)nc12	.	.	.	-2.2%	.	.	.	.	.	.	.
CCCNC(=O)c1ccc(-n2c(-c3ccccc3)cc3c2CCC(C)C3)cc1 (stereo unspecified)	44.3%	0.3%	?	-27.0%	?	25.3%	.	.	.	.	.
CC(C)C[C@H](NC(=O)[C@H](Cc1ccccc1)NC(=O)c1cnccn1)B(O)O	.	.	.	-20.0%	.	.	.	.	.	.	.
O=C(c1cc2ccc3cccnc3c2[nH]1)N1CCN(c2ccc(Cl)cc2)CC1	-14.8%	-10.5%	-4.7%	-1.3%	2.2%	-4.6%	.	.	.	.	.
COCCNc1oc(-c2ccc(COc3ccc(OC)cc3)o2)nc1C#N	2.5%	-3.5%	?	2.1%	-12.4%	-14.8%	?	-6.4%	-18.2%	?	-10.6%
COc1ccc(-c2cc(C(F)(F)F)n3nc(C)c(-c4ccccc4)c3n2)cc1OC	-12.5%	1.8%	10.6µM*	i	-10.9%	22.7%	0.1%	2.0%	5.4%	-6.6%	?
Cc1ccc(NC(=O)N(Cc2cn(C)c3ccccc23)C2CCCCC2)cc1C	?	6.7%	11.3µM*	i	-1.2%	?	13.7µM*	?	?	1.9%	?
CCOC(=O)c1ccc(N2C(=O)c3[nH]nc(-c4ccc(C)cc4)c3C2c2ccc(O)c(OCC)c2)cc1 (stereo unspecified)	27.8%	26.9%	12.7µM*	0.3%	0.6%	-20.2%	-11.7%	-13.3%	-2.8%	?	?	PMP22 prot conf=-17.1%
CCOC(=O)c1[nH]c2ccccc2c1NC(=O)c1cc(Cl)ccc1Cl	?	-28.0%	?	i	-28.9%	-2.4%	.	.	.	.	.
COc1ccccc1Nc1c2c(nc3ccc(NC(=O)c4cccc(F)c4)cc13)CCCC2	10µM*	?	10µM*	?	?	?	-27.2%	-10.9%	-2.2%	13.7µM*	11.5µM*
CCc1ccc(-n2c(SCc3cccc(F)c3)nc3[nH]ncc3c2=O)cc1	15.6%	37.1%	15.8µM*	7.4%	-5.9%	?	-17.8%	?	-2.9%	?	?
CC(N[C@H]1CCCC[C@H]1NC(=O)c1ccc(Cl)cc1)c1cccc2ccccc12 (stereo partly specified)	.	.	.	-11.8%	.	.	.	.	.	.	.
O=S(=O)(NCc1ccc(F)cc1)c1ccc(N2CCCCS2(=O)=O)cc1	1.5%	2.6%	11.9µM*	-5.1%	-29.7%	?	-1.9%	-3.4%	-1.2%	-7.2%	2.5%
O=C(CCCCn1c(=O)c2ccccc2n(CC(=O)Nc2ccc(F)cc2F)c1=O)NCc1ccccc1Cl	-1.0%	12.8%	16.3µM*	i	-1.7%	18.1%	-4.1%	-5.0%	0.6%	-7.9%	?
O=C1[C@H](Cc2ccc(O)cc2)N2C(=O)CCN(C(=O)NCc3ccccc3)[C@H]2CN1Cc1cccc2ccccc12	.	.	.	-28.8%	.	.	.	.	.	.	.
C[C@@]1(c2cc(-c3cncnc3)c(F)cc2F)CCSC(N)=N1	.	.	.	11.3%	.	.	.	.	.	.	.
CCCCN1C(=O)C(O)(c2c(C)[nH]c3ccccc23)c2cc(Br)ccc21 (stereo unspecified)	?	-2.8%	?	?	?	-1.7%	.	.	.	.	.
